Source: PubChem
Shown are actives, neighbours in structure and some others; about 1.6% of the full set was active somewhere.
eIF4H inh: inhibitors of RNA binding by human eIF4H; eIF4H fluorescence polarization binding assay; hit rate 0.94% among 290,000; inhibition, % at 35 µM;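 also: calls also rest on retests at 20 µM and on dose response follow-up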
PERK inh: blocks human PERK kinase. CHO PERK-DD fusion, SEAP luminescence translation reporter. Q9NZJ5. hit rate 0.17% among 220,000. inhibition, % at 5.6 µM;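 active = inhibition above the mean inhibition of all tested compounds plus 3 SD, set separately per screening campaign, cut at about 2.9% in these data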;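 also: PERK kinase domain activated by AP20187 dimerizer at 100 nM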
eIF4E-4G inh: blocks eIF4E binding to eIF4G. TR-FRET eIF4E-eIF4GI(517-606) binding, 2 h. hit rate 0.37% among 220,000. P63073+Q04637. inhibition, % at 21.7 µM;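 active = inhibition above about 30%, limit read from the data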
PABP FP inh: blocks human PABP binding to poly(A) RNA; P11940; fluorescence polarization; calls only at 35 µM; hit rate 1% among 290,000;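 also: calls also rest on retests at 20 µM and on dose response follow-up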
MLLE-PAM2 inh: blocks PAM2 peptide binding to the PABP1 MLLE domain; GST-MLLE / FITC-PAM2 fluorescence polarization; hit rate 0.36% among 360,000; P11940; inhibition, % at 20 µM; in the data active = inhibition above about 35%, passing the limit was not always enough
Each line names hits and unclear results; the compound was inactive in the other large screens; [ ] = another dose, or the depositor's remark. Unless noted, no rule for the calls is given here.

CCOC(=O)C1CCN(c2ccc(C(N)=O)cc2[N+](=O)[O-])CC1	none
O=C(CN(Cc1ccccc1F)C(=O)c1csnn1)NCc1ccc2c(c1)OCO2	none (no result: PERK inh, eIF4E-4G inh)
CCCc1nc2sc3ccccc3c(=O)c2c(=O)n1Cc1ccco1	eIF4H inh 64, PABP FP inh active
Nc1ccccc1-c1nnc(SCc2ccccc2F)[nH]c1=O	eIF4E-4G inh 33[fluorescence artefact?]
O=C(O)c1cc(-c2ccc(/C=C3\NC(=O)N(c4ccccc4)C3=O)o2)ccc1Cl	none
COc1ccccc1C(=O)NC(=O)COC(=O)CNC(=O)c1ccccc1	none (no result: eIF4H inh, PERK inh, eIF4E-4G inh, PABP FP inh)
O=[N+]([O-])c1ccc(OS(=O)(=O)Cc2ccccc2)cc1	eIF4H inh 2.5, PABP FP inh active
Cc1ccc(C(N)=S)c(C)c1	MLLE-PAM2 inh 40.0 (no result: eIF4H inh, PABP FP inh)
CCCN1C(=O)/C(=c2\sc3nc(=O)c(Cc4ccc(C)cc4)nn3c2=O)c2ccccc21	none
O=C(COC(=O)c1cccc(Br)c1)Nc1ccc2[nH]c(=O)[nH]c2c1	none (no result: eIF4H inh, PERK inh, eIF4E-4G inh, PABP FP inh)
CCCCOC(=O)C(C#N)c1nc2ccccc2nc1N1CCN(Cc2ccc3c(c2)OCO3)CC1 (centres undefined)	eIF4H inh 54, PABP FP inh active
Cc1ccc2nc3c(cc(C(=O)NCc4ccco4)c(=N)n3C3CCCC3)c(=O)n2c1	eIF4H inh inconclusive, PABP FP inh inconclusive (no result: PERK inh, eIF4E-4G inh)
CC(C)(C)c1ccccc1NC(=O)NC1CCN(Cc2c(F)cccc2Cl)CC1	none
O=C1C=C(O)CC(c2ccco2)C1 (centres undefined)	eIF4H inh 104.2, PABP FP inh active
C(=Nc1ccccc1)c1ccc[nH]1	none (no result: eIF4H inh, PERK inh, eIF4E-4G inh, PABP FP inh)
Cc1ccc(C)n1-c1sc2c(c1C(=O)O)CCCC2	none
CC1CN(S(=O)(=O)c2ccc(C(=O)N3CCc4ccccc43)cc2)CC(C)O1 (centres undefined)	none (no result: eIF4H inh, PERK inh, eIF4E-4G inh, PABP FP inh)
O=C1/C(=C/c2ccccn2)SC(=S)N1Cc1ccccc1	none
COc1ccccc1-c1nn2c(-c3ccccc3Cl)nnc2s1	none (no result: PERK inh, eIF4E-4G inh, MLLE-PAM2 inh)
COc1ccc(S(=O)(=O)N2CCCCC2)cc1C(=O)N1CCCC1	none (no result: PERK inh, eIF4E-4G inh)
CCC(C)C(NC(=O)CCC(=O)OCC(=O)[C@@]1(O)CCC2[C@@H]3CCC4=CC(=O)C=C[C@]4(C)C3[C@@H](O)C[C@@]21C)C(=O)O (some centres undefined)	none (no result: PERK inh, eIF4E-4G inh)
O=C(Cc1c(F)cccc1Cl)c1ccc(O)cc1O	PABP FP inh active
COc1ccc2nc(C(F)(F)Cl)c(C#N)c(N)c2c1	none
CCOC(=O)c1ccccc1NC(=O)c1ccc2nccnc2c1	eIF4H inh 68
COc1ccccc1N(Cc1ccccc1)S(=O)(=O)c1cccc(C(=O)N2CCCCC2)c1	none (no result: eIF4H inh, PERK inh, eIF4E-4G inh, PABP FP inh)
O=C(NC(=S)N1CCCCCC1)c1ccccc1Cl	MLLE-PAM2 inh 44
Cc1nc(C)c(C(=O)Nc2ncc([N+](=O)[O-])s2)o1	PABP FP inh active
NC(=O)c1cc2c3ccccc3ccn2c1-c1ccccc1	eIF4H inh inconclusive, PABP FP inh inconclusive, MLLE-PAM2 inh 46
COC(=O)Cc1ccc(NC(=S)NNC(=O)C2CC2)cc1	PERK inh 3.6
CCN(CC)CCNC(=O)CCCCn1c(=S)[nH]c2c([nH]c3ccc(OC)cc32)c1=O	eIF4E-4G inh 47 (no result: MLLE-PAM2 inh)
CCOC(=O)C1=C(COC(=O)C(C)(C)Oc2ccc(Cl)cc2)NC(=O)NC1C (centres undefined)	none (no result: eIF4H inh, PERK inh, eIF4E-4G inh, PABP FP inh)
N#C/C(=C(/O)COC(=O)CCc1ccc(S(=O)(=O)N2CCOCC2)cc1)c1nc2ccccc2[nH]1	PABP FP inh active
O=c1[nH]nc(CNc2ccc(O)cc2)c2ccccc12	eIF4H inh 59.0, PABP FP inh active
CCS(=O)(=O)C1=NN2C(=N)/C(=C\c3ccc(SCc4ccco4)o3)C(=O)N=C2S1	eIF4H inh inconclusive
O=C(/C=C/c1ccccc1)Oc1ccc(C(=S)N2CCOCC2)cc1	none
CCOc1ccc(CC(=O)N2CCN=C2SCc2ccc([N+](=O)[O-])cc2)cc1	eIF4H inh active, PABP FP inh active
CC1(C)CC(=O)C2=C(C1)Nc1ccccc1NC2c1ccccc1F (centres undefined)	MLLE-PAM2 inh 47.7 (no result: PERK inh, eIF4E-4G inh)
CN(Cc1ccc(Cl)cc1)C(=O)COC(=O)CSc1ccc([N+](=O)[O-])cc1	MLLE-PAM2 inh 40.3 (no result: eIF4H inh, PERK inh, eIF4E-4G inh, PABP FP inh)
COCOCCn1cc(CN2CCS(=O)(=O)N(Cc3ccc(-c4ccncc4)cc3)C(C(C)C)C2=O)nn1 (centres undefined)	none (no result: eIF4H inh, PERK inh, eIF4E-4G inh, PABP FP inh)
COC(=O)c1scc2c(=O)cc(C(F)(F)F)[nH]c12	MLLE-PAM2 inh 55.6
CC(C)CN1C(=O)c2ccc(C(=O)Nc3ccc(O)cc3C(=O)O)cc2C1=O	none (no result: PERK inh, eIF4E-4G inh)
N#CC1=C(N)n2c(s/c(=C\c3ccco3)c2=O)=C(C#N)C1c1ccco1 (centres undefined)	eIF4H inh 99, PABP FP inh active
